Screens deposited in PubChem BioAssay by National Center for Advancing Translational Sciences (NCATS).
Most compounds without a hit are left out; they make up all but 0.5% or so of the library.
PTHR1 agonist = qHTS for PTHR1 Agonists: Primary Screen; Parathyroid hormone/parathyroid hormone-related peptide receptor (Homo sapiens), Q03431; HEK293 GP2 PTHR1 cells, GloSensor cAMP luminescence, 1 h; Potency, µM (top dose mostly 115 µM), most hits filed as activators; actives 0.075% (n = 410,000); AID 743266, 2014; further: nearly all actives have a fitted effect of over 55% in size
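HEK-293-derived GP2 cells expressing PTHR1 and a GloSensor cAMP reporter, 3,000/well, plated overnight, given luciferin plus IBMX (each 0.5 mM as added) for 1 h at 37 °C, then compound for 1 h at 37 °C. Luminescence was read after 15 min at room temperature.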
EPAC2 antagonist = qHTS for Antagonist of cAMP-regulated guanine nucleotide exchange factor 2 (EPAC2): primary screen. Rap guanine nucleotide exchange factor 4 (Homo sapiens), Q8WZA2. EPAC2 GEF exchange of Rap1B-BODIPY-GDP, fluorescence. Potency, µM (series often up to 114 µM), usual class: inhibitors. actives 0.18% (n = 360,000). AID 720708, 2013; further: nearly all actives have a fitted effect of over 45% in size
Target sequence (Q8WZA2 whole entry, looked up): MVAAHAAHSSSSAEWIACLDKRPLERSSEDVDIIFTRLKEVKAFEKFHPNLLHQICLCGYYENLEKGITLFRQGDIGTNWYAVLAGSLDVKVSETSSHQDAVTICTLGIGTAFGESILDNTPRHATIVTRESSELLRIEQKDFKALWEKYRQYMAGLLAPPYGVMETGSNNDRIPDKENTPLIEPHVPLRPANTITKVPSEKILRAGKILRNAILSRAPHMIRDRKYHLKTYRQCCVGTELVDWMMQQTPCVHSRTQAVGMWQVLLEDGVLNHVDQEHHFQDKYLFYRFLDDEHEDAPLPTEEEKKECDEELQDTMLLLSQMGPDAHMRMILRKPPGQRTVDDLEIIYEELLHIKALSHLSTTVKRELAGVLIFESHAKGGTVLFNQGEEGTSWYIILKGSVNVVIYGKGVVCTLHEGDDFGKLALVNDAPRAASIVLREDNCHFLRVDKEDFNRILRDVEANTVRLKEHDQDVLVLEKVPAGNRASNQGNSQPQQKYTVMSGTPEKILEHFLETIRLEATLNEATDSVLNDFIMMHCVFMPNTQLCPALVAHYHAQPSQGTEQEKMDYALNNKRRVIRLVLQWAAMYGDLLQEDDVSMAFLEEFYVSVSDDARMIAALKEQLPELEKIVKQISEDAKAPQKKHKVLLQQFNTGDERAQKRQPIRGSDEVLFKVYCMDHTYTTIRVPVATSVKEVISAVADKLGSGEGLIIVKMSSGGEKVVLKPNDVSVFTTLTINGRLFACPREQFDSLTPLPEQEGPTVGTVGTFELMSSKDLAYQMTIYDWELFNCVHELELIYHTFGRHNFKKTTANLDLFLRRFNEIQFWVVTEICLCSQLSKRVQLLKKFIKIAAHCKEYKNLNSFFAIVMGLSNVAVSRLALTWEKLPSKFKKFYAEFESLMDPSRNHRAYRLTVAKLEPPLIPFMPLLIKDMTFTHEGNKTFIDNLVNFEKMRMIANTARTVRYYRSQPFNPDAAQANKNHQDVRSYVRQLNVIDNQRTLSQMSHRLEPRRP
EPAC2 agonist = qHTS for Agonist of cAMP-regulated guanine nucleotide exchange factor 4 (EPAC2): primary screen; Rap guanine nucleotide exchange factor 4 (Homo sapiens), Q8WZA2; EPAC2 activation, biochemical qHTS; response scale: 100% = 6.5 mM cAMP response; Potency, µM (titrated, usually from 154 µM), most hits filed as activators; actives 0.079% (n = 360,000); further: nearly all actives have a fitted effect of over 50% in size
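Fluorescence exchange assay: 100 nM EPAC2 with 250 nM RAP1B-BODIPY-GDP and 50 uM GDP; compounds tested as a concentration-titration series (qHTS). Loss of Rap1-bound BODIPY-GDP fluorescence read at 480/540 nm; data normalized to 6.5 mM cAMP.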
TSHR antag = Antagonists of the Thyroid Stimulating Hormone Receptor: HTS campaign; TSHR-expressing cells, TSH-stimulated cAMP HTRF, 2 h; stronger effect = lower value; actives 0.2% (n = 330,000); activity change, negative = inhibition, % at 11.5 µM; Thyrotropin receptor (Homo sapiens), P16473;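 active means activity change below a set negative limit, meaning inhibition stronger than a set level, cut at about -70% in these data; inconclusive means activity change between two set negative limits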
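Inhibition of cAMP made by TSHR-expressing cells under TSH stimulation (4nM final, EC80; 2 h, 37 deg C) is quantified with a one-step lysis HTRF kit, anti-cAMP cryptate versus cAMP-d2.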
EPAC1 ag = qHTS for Agonist of cAMP-regulated guanine nucleotide exchange factor 3 (EPAC1): primary screen; Rap guanine nucleotide exchange factor 3 (Homo sapiens), O95398; EPAC1 agonist qHTS, biochemical assay; response scale: 100% = response to 6.5 mM cAMP; Potency, µM (titrated, usually from 154 µM), hits mostly activators; actives 0.073% (n = 360,000); AID 720707, 2013; further: nearly all actives have a fitted effect of over 60% in size
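Nucleotide exchange by EPAC1 (100 nM) on Rap1B–BODIPY-GDP (250 nM) in the presence of 50 uM GDP is tracked fluorescently at 480/540 nm over 30 min. Signals are normalized to a 6.5 mM cAMP control.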
EPAC1 antagonist = qHTS for Antagonist of cAMP-regulated guanine nucleotide exchange factor 3 (EPAC1): primary screen. Potency, µM (top dose mostly 115 µM), hits mostly inhibitors. EPAC1 GEF assay, Rap1b-BODIPY-GDP exchange fluorescence. AID 720709, 2013. actives 0.14% (n = 360,000); further: nearly all actives have a fitted effect of over 50% in size
Each line names hits and unclear results; the compound was inactive in the other large screens. Unless noted, the call rests on the fitted dose curve; in most records, active means well fitted curve in the direction sought with a large enough effect; inconclusive means small, poorly fitted or top-dose-only effect, or another doubt; inactive means no such curve, though single readings can be large; an effect the other way counts as inactive or inconclusive.

COc1ccc(C)cc1NC(=O)C1CCCN(S(=O)(=O)c2cccc3cccnc23)C1 (stereo not drawn)	none
CN(CC(=O)Nc1ccccc1Cl)C(=O)COC(=O)c1nc(Cl)c(Cl)c(Cl)c1Cl	TSHR antag -89.0
Cc1oc2ncn(C)c(=O)c2c1C(=O)Nc1ccc(F)cc1	none (no result: EPAC2 antagonist, EPAC2 agonist, TSHR antag, EPAC1 ag, EPAC1 antagonist)
CC(C)(C)CNC(=O)c1cccc2c1C(=O)c1ccc(-c3cc4ccccc4o3)cc1S2(=O)=O	EPAC2 agonist 100µM, EPAC1 antagonist inconclusive
Cc1cc(C)cc(NC(=O)COCc2cc(-c3ccc4c(c3)OCO4)on2)c1	none (no result: EPAC2 antagonist, EPAC2 agonist, TSHR antag, EPAC1 ag, EPAC1 antagonist)
CCCc1oc(C(=O)O)cc1CN1CCCC1	none
FC(F)(F)c1cccc(Nc2c3c(nc4ccc(Cl)cc24)CCC3)c1	none (no result: EPAC2 antagonist, EPAC2 agonist, TSHR antag, EPAC1 ag, EPAC1 antagonist)
O=C(NCCc1ccccc1)c1ccc(CSc2nc3cccnc3n2Cc2ccccc2F)cc1	none (no result: EPAC2 antagonist, EPAC2 agonist, TSHR antag, EPAC1 ag, EPAC1 antagonist)
CCc1ccc(NS(=O)(=O)c2cc3[nH]c(=O)c(=O)[nH]c3cc2C)cc1	TSHR antag -140.2, EPAC1 antagonist inconclusive
Cc1ccc(O)c(C(=O)c2cc(C#N)c(=O)n(-c3c(C)n(C)n(-c4ccccc4)c3=O)c2)c1	PTHR1 agonist inconclusive
COc1cccc2c1C(=O)c1ccc3ccccc3c1C2=O	none
Cc1cccc(C)c1NC(=O)N1CCC(C(=O)c2ccc(F)cc2)CC1	TSHR antag -78.6
CC(C)(C)CC(=O)Nc1nnc2n1CCS2	none (no result: EPAC2 antagonist, EPAC2 agonist, TSHR antag, EPAC1 ag, EPAC1 antagonist)
CC(=O)Nc1ccc(CCCCc2ccc(NC(C)=O)cc2)cc1	none (no result: TSHR antag)
CCOC(=O)C1CCN(c2nc(-c3ccc(Br)cc3)cs2)CC1	none (no result: PTHR1 agonist, EPAC2 antagonist, EPAC2 agonist, EPAC1 ag, EPAC1 antagonist)
COc1cc(OC)c(NC(=O)c2nn(-c3ccc(C)cc3)c(=O)c3c2c2ccccc2n3C)cc1Cl	none (no result: EPAC2 antagonist, EPAC2 agonist, TSHR antag, EPAC1 ag, EPAC1 antagonist)
O=c1[nH]c(C2CCN(S(=O)(=O)c3cccc(Cl)c3)CC2)nc2c1nnn2Cc1ccccc1	TSHR antag -103.5
Cc1ccc(CCNC(=O)C2CCN(S(=O)(=O)c3cccc4cccnc34)CC2)cc1	TSHR antag -107
Cc1cccc(Cn2c(=O)oc3ccc(C)cc32)c1	EPAC2 antagonist 79µM
O=c1c(O)cccc2cc(O)c(O)c(O)c12	EPAC1 antagonist 12.6µM
COc1cc2c(cc1OC)-c1cc(NC3CCCCC3)nc(=O)n1CC2	EPAC2 agonist 6.3µM
Cc1ccc(S(=O)(=O)NN2C(=O)/C(=C/c3cccc(F)c3)SC2=S)cc1	EPAC2 antagonist 32µM, EPAC1 antagonist inconclusive
O=S(=O)(c1ccccc1F)N1CCN(CCc2ccccc2)CC1	none
Cc1cccc2cc(/C=N/NC(=O)c3ccccc3O)c(Cl)nc12	TSHR antag -72
O=C(NCc1ccccc1C(F)(F)F)c1cccc2c1C(=O)c1ccc(N3CCCCC3)cc1S2(=O)=O	EPAC2 agonist 100µM
CCN(CC)c1ccc2cc(C(=O)c3cccs3)c(=O)oc2c1	EPAC2 agonist 79µM, EPAC1 ag 56µM (no result: TSHR antag)
Cc1ccc(C2CC(c3cccs3)=NN2C(=O)c2ccco2)o1 (stereo not drawn)	EPAC2 antagonist 28µM
COc1ccc(/C=N/Nc2ccc(C(=O)O)cc2)cc1OC	none
CN(C)c1ccc(/C=C(\C#N)C(=O)Nc2nc3c(s2)CCN(Cc2ccccc2)C3)cc1	EPAC2 agonist 112µM
O=c1cc(-c2ccccc2)oc2cc(O)c(O)c(O)c12	EPAC1 antagonist inconclusive
COc1cc(C(C(=O)NCc2ccccc2)N(C(=O)c2snc(C(N)=O)c2N)C2CCCC2)cc(OC)c1OC (stereo not drawn)	TSHR antag -108.3
CCN(CC(=O)Nc1ccc(NC(C)=O)cc1)C(=O)c1cc(-c2ccccc2Cl)nc2ccccc12	none (no result: TSHR antag)
NNC(=O)c1cc2cc(OC(F)(F)F)ccc2[nH]1	none
CCN(CC)C(=O)Cn1cc(S(=O)(=O)Cc2cccc([N+](=O)[O-])c2)c2ccccc21	none
Nc1ccc2cc3[nH]c4cc(N)ccc4c3nc2c1	EPAC2 agonist 56.2µM, EPAC1 ag 89.1µM (no result: TSHR antag)
CC1(C)CC[C@]2(C(=O)O[C@@H]3O[C@H](CO)[C@@H](O)[C@H](O)[C@H]3O)CC[C@]3(C)C(=CCC4[C@@]5(C)CC[C@H](O[C@@H]6O[C@H](C(=O)O)[C@@H](O[C@H]7OC[C@@H](O)[C@@H](O)[C@@H]7O)[C@H](O)[C@H]6O)C(C)(C)C5CC[C@]43C)[C@@H]2C1 (stereo partly drawn)	none
CC1CCN(c2ccc3c(c2)S(=O)(=O)c2cccc(C(=O)NC4CCCCC4)c2C3=O)CC1	EPAC2 agonist 50µM, EPAC1 ag 28µM
COc1ccc2noc3c2c1C(=O)c1ccccc1-3	EPAC2 agonist inconclusive, EPAC1 ag 100µM (no result: TSHR antag)
COc1ccc(CN2C(=O)CN(S(C)(=O)=O)CC2(C)C(=O)NCc2ccccc2)cc1OC (stereo not drawn)	none (no result: TSHR antag)
COCCCn1c(SCC(=O)OC2CCCCC2)nnc1-c1cccs1	PTHR1 agonist 0.28µM
O=C(CSc1nc2ccccc2o1)NCc1ccc2c(c1)OCO2	EPAC2 antagonist 22µM
COc1ccc(CNC(=O)c2ccc(-c3nc(CSc4ccccc4)c(C)o3)cc2)c(OC)c1	none (no result: EPAC2 antagonist, EPAC2 agonist, TSHR antag, EPAC1 ag, EPAC1 antagonist)
C#CCOCCOCCOCCNc1nc(N2CCN(C(=O)CCCCCCCCCCNC(=O)[C@@H](CCSC)n3cc(CCO)nn3)CC2)nc(N2CCN(C(=O)CCCCCCCCCCNC(=O)[C@H]([C@@H](C)CC)n3cc(CCCCCN)nn3)CC2)n1	EPAC2 antagonist inconclusive, EPAC2 agonist inconclusive, EPAC1 ag inconclusive, EPAC1 antagonist 45µM
CCN(CC)c1ccc2cc(-c3nnc(-c4ccccc4)o3)c(=O)oc2c1	EPAC2 agonist 35µM, EPAC1 ag inconclusive
COc1ccccc1Oc1ccnc2cc(Cl)ccc12	EPAC2 antagonist 39.8µM
O=S(=O)(Nc1ccc(O)c(Sc2nc3ccccc3s2)c1)c1cccc2ccccc12	TSHR antag -88.0
Cc1ccc(S(=O)(=O)Oc2cccc(/C=N/n3cnnc3)c2)cc1	none
CCc1ccc(CNC(=O)c2ccc(OC3CCN(C(C)=O)CC3)c(OC)c2)nc1	none
COc1ccc(N2CC(NC(=O)c3ccc(S(=O)(=O)N4CCOCC4)cc3)CC2=O)cc1OC (stereo not drawn)	none (no result: EPAC2 antagonist, EPAC2 agonist, TSHR antag, EPAC1 ag, EPAC1 antagonist)
CN1C(=O)/C(=C/c2coc3ccc(O)cc3c2=O)SC1=S	none
O=C(Nc1nc2ccc(F)cc2s1)C1CCN(S(=O)(=O)c2cc([N+](=O)[O-])ccc2Cl)CC1	TSHR antag -92.4
